# Bioassay records: PubChem, National Center for Advancing Translational Sciences (NCATS)
# Hits are enriched below; roughly 11% of the tested compounds scored in any of these assays.
# RORg inh = ROR gamma (mouse) transcription inhibition | P51450 | Drosophila S2 Gal4-RORgamma UAS-luciferase reporter, 20 h | Potency, µM (titrated, usually from 53.6 µM), without a hit: at the highest dose activity change, negative = inhibition, most hits filed as inhibitors | 5.4% of 310,000 active | AID 2551; also: potency is read from the fitted curve at half-maximal effect; % is scaled to controls: 0 for no effect and ±100 for the full control effect; nearly all actives have a fitted effect of over 60% in size
# Target sequence (P51450 whole entry, looked up, the tested form may be a part): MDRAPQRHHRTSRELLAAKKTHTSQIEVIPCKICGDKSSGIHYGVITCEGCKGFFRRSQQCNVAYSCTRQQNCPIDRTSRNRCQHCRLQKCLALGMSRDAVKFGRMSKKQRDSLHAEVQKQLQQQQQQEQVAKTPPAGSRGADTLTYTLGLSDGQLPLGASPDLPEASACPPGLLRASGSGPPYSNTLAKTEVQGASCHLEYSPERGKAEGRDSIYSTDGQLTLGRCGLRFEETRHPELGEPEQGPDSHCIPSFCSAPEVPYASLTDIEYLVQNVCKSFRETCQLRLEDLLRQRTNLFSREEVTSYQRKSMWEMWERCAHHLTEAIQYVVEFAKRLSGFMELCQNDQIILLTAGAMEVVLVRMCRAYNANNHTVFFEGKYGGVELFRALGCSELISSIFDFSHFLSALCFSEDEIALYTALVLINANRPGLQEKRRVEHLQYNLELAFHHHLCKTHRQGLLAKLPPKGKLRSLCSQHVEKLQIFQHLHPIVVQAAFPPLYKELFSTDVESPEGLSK
#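 A Gal4/UAS one-hybrid system in insect cells: metallothionein-promoter Gal4–ROR gamma fusion plus Photinus luciferase reporter. Copper sulfate 700 uM final, 20 hr ambient incubation, luminescent detection after 10 min with reagent.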
# VP16 counter = counter-screen for ROR gamma inhibitors: Gal4-VP16 reporter. Drosophila S2 Gal4-VP16 UAS-luciferase, luminescence, 20 h. Potency, µM (doses to about 53.6 µM), for inactives: at the top dose activity, negative = inhibition, most hits filed as inhibitors. 3.5% of 310,000 active. AID 2546;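 also: Gal4-VP16 expression switched on by copper sulfate through the metallothionein promoter; potency is read from the fitted curve at half-maximal effect; % is scaled to controls: 0 for no effect and ±100 for the full control effect; nearly all actives have a fitted effect of over 50% in size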
# MCF10A rereplic = inducers of DNA re-replication in MCF 10A breast cells. MCF 10A DNA re-replication, Hoechst nuclear intensity, 48 h. Potency, µM (highest dose often 46.1 µM), for the others: top-dose activity, positive = re-replication, usual class: activators. 2.9% of 350,000 active. AID 624296; also: potency is read from the fitted curve at half-maximal effect; % of control where 0% means no effect; nearly all actives have a fitted effect of over 50% in size
# SW480 rereplic = induces DNA re-replication in SW480 colon adenocarcinoma cells; 1.8% of 340,000 active; SW480 DNA re-replication, Hoechst DNA content imaging, 48 h; Potency, µM (highest dose often 46.1 µM), inactives show top-dose re-replication activation, actives largely listed as activators; AID 624297; also: potency is read from the fitted curve at half-maximal effect; % of control where 0% means no effect; nearly all actives have a fitted effect of over 55% in size
#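 DNA re-replication was detected as more nuclei of elevated Hoechst intensity after 48 hr exposure to compound (23 nL pinned per well of 250 cells).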
# IL1B secr inh = inflammasome signaling inhibition, IL-1 beta readout. THP-1 LPS/ATP IL-1B secretion, AlphaLISA, 16 h; stronger effect = lower value. activity change, % at 57.5 µM. 4.7% of 360,000 active; in the data active = activity change below about -50%; inconclusive = mostly about -30% to -49%; also: % is scaled to controls: 0 for no effect and ±100 for the full control effect
#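 Secreted IL-1B measured by AlphaLISA bead assay after 16 h compound exposure of THP-1 cells; compounds (final up to 57.5 uM) added 1 h before LPS (250 ng/mL) and ATP (1.25 mM) stimulation; lower signal means less secretion.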
# An asterisk follows results filed as active; ? = inconclusive; . = no result shown; [ ] = remark or other dose. Unless noted, calls follow the shape of the dose curve; as a rule, active = well fitted curve in the direction sought with a large enough effect; inconclusive = small, poorly fitted or top-dose-only effect, or another doubt; inactive = no such curve, though single readings can be large; an effect the other way counts as inactive or inconclusive.
SMILES,RORg inh,VP16 counter,MCF10A rereplic,SW480 rereplic,IL1B secr inh
Cc1ccnc(NC(=S)N2CCN(c3cccc(C(F)(F)F)c3)CC2)c1,0.32µM*,0.56µM*,?,28%,-88*
Cc1ccc(/C=N/NC(=O)c2nnn(-c3nonc3N)c2CN(C)c2ccccc2)s1,18µM*,?,-10%,-18%,-11
O=C(N/N=C/c1ccc[nH]1)c1ccccc1OCc1ccccc1Cl,10µM*,?,3%,9%,-90*
Cc1n[nH]c(=S)n1/N=C/c1ccccc1,?,?,-2%,-5%,29
O=S1(=O)NCC23CCC(CC21)O3 (stereo unspecified),-3%,18%,.,.,.
O=C(CCl)Nc1cc(SCC(O)CO)cc([N+](=O)[O-])c1 (stereo unspecified),?,5µM*,?,5.8µM*,-101*
COc1ccc(C)c2sc(N(CCN(C)C)C(=O)c3ccc(S(=O)(=O)N(C)c4ccccc4)cc3)nc12,.,.,.,.,19
CCC(CC)C(=O)c1c[nH]c(C(=O)NC2CCCCCC2)c1,44%,-1%,2%,?,-66*
Cn1ncc(Cl)c(Oc2ccc(C(C)(C)C)cc2)c1=O,-16%,35µM*,1%,-1%,-7
Nc1nn2cc(-c3ccccc3)nc2c2ccccc12,-22%,-13%,2%,-2%,-100*
C/C(CCc1ccc2c(c1)OCO2)=N\N=C1\NC(=O)CC(C(=O)Nc2ccccc2F)S1 (stereo unspecified),11µM*,?,23%,-3%,32
COc1cc(C=O)ccc1OCCCOc1ccccc1[N+](=O)[O-],-44%,?,9%,-1%,-3
Cc1cccc(C)c1NC(=O)C(c1ccnc2ccccc12)n1c(=O)c(-c2ccccc2)nc2ccccc21 (stereo unspecified),.,.,.,.,-20
CCCCCCCCCCCCCc1ccco1,8%,1%,.,.,.
COc1cc(S(C)=O)ccc1-c1nc2ncccc2[nH]1 (stereo unspecified),-9%,1%,-4%,-49%,10
Cc1cccc(N=C2NC(=O)/C(=C/C=C/c3ccco3)S2)c1,?,?,?,?,-10
COc1cccc(C(=O)NNS(=O)(=O)c2ccccc2)c1,.,.,.,.,12
C[C@H](CN1c2ccccc2Sc2cccnc21)N(C)C,-12%,18%,8%,-4%,.
COc1ccccc1NC(=S)NCCc1ccc(Cl)cc1,1.8µM*,7.1µM*,?,?,1
COc1cc(N=Nc2cccc(S(N)(=O)=O)c2)c2ccccc2c1N,11µM*,-1%,?,14%,?
CCOC(=O)C(Sc1cc(-c2ccccc2)nc2ncnn12)C(C)=O (stereo unspecified),0.63µM*,2.8µM*,9%,2%,-19
COCCCNC(=O)c1ccc2sc(C3=C[C@@H](O)[C@@H](O)[C@@H](CO)O3)nc2c1,.,.,.,.,0
CC(C)(C)OC(=O)CNC(=O)c1[nH]cnc1C(=O)Nc1ccc(Cl)cc1,4.5µM*,13µM*,9%,11%,-17
CCCCc1ccc(NC(=O)CSC2=C(C#N)C(c3ccco3)C3=C(CCCC3=O)N2)cc1 (stereo unspecified),-3%,-8%,4µM*,21µM*,-86*
c1ccc2c(c1)C1=NCCN1c1ccccc1-2,.,.,.,.,-105*
SMILES,RORg inh,VP16 counter,MCF10A rereplic,SW480 rereplic,IL1B secr inh
COc1ccc(/C=C/C(=O)OCC(=O)c2ccccc2F)cc1,.,.,-3%,-4%,-13
COc1ccc(C(=O)O)cc1S(=O)(=O)Nc1ccc(Oc2ccccc2)cc1,.,.,-2%,-23%,6
C/C(=N\NC(N)=O)c1ccc(-n2ccnc2)cc1,36%,-8%,-4%,-15%,-5
CC1(C)Cc2c(ccc3ccccc23)C2=C(C(=O)N3CCCC3)C(=O)C(=O)N21,-37%,23%,21µM*,4%,71
CC/C(=C\c1ccc(N(C)C)cc1)c1ccncc1,.,.,?,?,-64*
COc1ccc(C)cc1NC(=O)Nc1ccc(Br)cn1,10µM*,5%,1%,-22%,36
COc1cc(NC(=O)CNc2cccc(S(=O)(=O)N3CCOCC3)c2)cc(OC)c1,.,.,6%,12%,-4
O=c1cc(O)c2sc(Nc3cccc(C(F)(F)F)c3)nc2[nH]1,38%,3%,11%,?,-26
CC(C)=NOc1cc(NC(=O)CCl)cc([N+](=O)[O-])c1,10µM*,7.1µM*,6.5µM*,9.2µM*,-100*
CC1=NN(C(N)=S)C(=O)C1N=Nc1cccc(Cl)c1 (stereo unspecified),0.79µM*,2µM*,4%,-17%,-1
O=C(O)C(=Cc1ccccc1[N+](=O)[O-])c1ccc2c(c1)OCO2,.,.,.,.,44
COc1ccc(-c2csc(N(CCCN(C)C)C(=O)c3ccccc3C)n2)cc1,?,-18%,0%,?,-76*
Cn1c(=O)c2c(ncn2Cc2ccc(Cl)cc2)n(C)c1=O,?,-27%,-9%,13%,8
O=C(Nc1c2c(nn1-c1cccc(Cl)c1)CS(=O)(=O)C2)c1ccc2c(c1)OCO2,32%,-4%,-17%,-1%,-16
CCN(CC)CCNc1cc(C)nc2c1C(=O)C(=O)C=C2N1CCCCC1,5µM*,-3%,12%,?,-90*
O=C(N/N=C1/C[C@@H](O)[C@@H](O)[C@@H]2[C@@H]3C(=O)N(C4CCCCC4)C(=O)[C@H]3CC[C@H]12)OCc1ccccc1,16%[10 µM],12%[10 µM],.,.,.
COc1cc2c(cc1OC)C1(Nc3c-2c(Cc2ccccc2)nn3-c2ccccc2)C(=O)Nc2ccccc21 (stereo unspecified),27%,-6%,6.5µM*,?,-18
COc1cc(/C=N/NC(=O)c2cccc([N+](=O)[O-])c2)cc(OC)c1O,-18%,8%,-3%,3%,-4
N#CCOc1ccccc1/C=C/c1nc2ccccc2c(=O)[nH]1,?,?,25%,13µM*,-4
O=C(COC(=O)c1c[nH]c2ccccc12)Nc1ccc(F)cc1,.,.,0%,?,-10
COc1ccc2nc(NC(=O)C3CSC4(C)CCC(=O)N34)sc2c1 (stereo unspecified),.,.,9%,11%,?
Cc1ccc(C2=[N+]([O-])C3(CCCCC/C3=N\NC(N)=S)N(O)C2(C)C)o1 (stereo unspecified),1.6µM*,2.2µM*,.,.,.
